# Measured values as given in PubChem BioAssay (NCATS).
# Records with an inconclusive call do not appear. The source made the active and inactive calls. Calls follow the shape of the full dose curve.
# Assay: Confirmatory qHTS to identify inhibitors of SARS-CoV-2 cell entry (AID 1645844); also: nearly all actives have a fitted effect of over 45% in size
# Details: SARS-CoV-2 pseudotyped particle cell entry, luciferase; series mostly up to 57.2 µM
# Description: Assay Provider: Wei Zheng, Ph.D.
# National Center for Advancing Translational Sciences, National Institute of Health, Rockville, MD.
# SARS-CoV-2 spike protein, within the viral envelope, mediates viral attachment and infection of host cells. The SARS-CoV-2 spike protein specifically binds to the host receptor ACE2 (Angiotensin-converting enzyme 2). This interaction promotes endocytosis of the viral particle, additional events lead to viral-host cell membrane fusion and release of the viral contents, allowing viral replication.
# While SARS-CoV-2 requires BSL-3 facilities for live virus work, pseudotyped partices (PP) that incorporate SARS-CoV-2 spike proteins without replication elements could facilitate studies on viral entry mechanisms in a BSL-2 setting. This PP cell entry assay could also enable screening of small molecule compound libraries in BSL-2 setting to identify inhibitors of SARS-CoV-2 cell entry.
# SEQUENCE No. (e.g., 1, 2, 3, etc.); […] (e.g., Cells, Incubation, Reagent, etc.); VALUE and DESCRIPTION.
# 1. Cells. Seed 1500 HEK293-ACE2 cells (Expi293F with stable expression of human ACE2) in 2 uL/well media (DMEM, 10% FBS, 1x L-glutamine, 1x Pen/Strep, 1 ug/ml puromycin) in white 1536-well assay plates (Greiner #782073).
# 2. Incubation. Incubate at 37C with 5% CO2 overnight (~16 h).
# 3. Compounds. Dispense 23 nL/well compounds in DMSO via pin transfer.
# 4. Incubation. Incubate for 1 hr at 37C 5% CO2.
# 5. Reagent. Dispense 2 uL/well of SARS-CoV-2-S pseudotyped particles (PP). [a] PPs are produced with murine leukemia virus pseudotyping). [b] SARS-CoV-2-S is Wuhan-Hu-1 sequence (BEI #NR-52420) with C-terminal 19 amino acid truncation.
# 6. Centrifugation. […]
# 7. Incubation. Incubate at for 48 hr at 37C 5% CO2
# 8. Centrifugation. Remove supernatant with gentle centrifugation using a Blue Washer (BlueCat Bio).
# 9. Reagent. Dispense 4 uL/well of Bright-Glo Luciferase detection reagent (Promega #E2620).
# 10. Incubation. Incubate for 5 min at room temperature.
# 11. Detection. Read luminescence signal (Viewlux plate reader, PerkinElmer). Data was normalized with wells containing SARS-CoV-2-S PP as 100%, and wells containing bald PP (no fusion protein) as 0%.
# Potency is read from the fitted curve at half-maximal effect.
row,SMILES,Potency
1,CCCSS/C(CCO)=C(\C)N(C=O)Cc1cnc(C)nc1N,inactive
2,CCN(CC)CCOc1ccc(/C(=C(\Cl)c2ccccc2)c2ccccc2)cc1,21.5 µM (active)
3,O=c1[nH]c(=O)n([C@H]2C[C@H](O)[C@@H](CO)O2)cc1C(F)(F)F,0.0857 µM (active)
4,COC(=O)[C@H]1[C@H]2C[C@@H]3c4[nH]c5cc(OC)ccc5c4CCN3C[C@H]2C[C@@H](OC(=O)/C=C/c2ccc(O)c(OC)c2)[C@@H]1OC,30.4 µM (active)
5,O=C(Nc1ccccc1)OCC(CN1CCCCC1)OC(=O)Nc1ccccc1 (stereo not given),inactive
6,CN(C)CCCN1c2ccccc2Sc2ccccc21,27.1 µM (active)
7,O[C@@H](COc1cccc2ncccc12)CN1CCN(C2c3ccccc3[C@@H]3[C@H](c4ccccc42)C3(F)F)CC1 (stereo not given in full),19.2 µM (active)
8,CN1CCCCC1CCN1c2ccccc2Sc2ccc(S(C)=O)cc21 (stereo not given),1.08 µM (active)
9,O=C(CCCN1CCN(c2ccc(F)cc2)CC1)NC1c2ccccc2CSc2ccccc21 (stereo not given),1.92 µM (active)
10,CCCCCCOC(=O)NC(=N)c1ccc(NCc2nc3cc(C(=O)N(CCC(=O)OCC)c4ccccn4)ccc3n2C)cc1,10.8 µM (active)
11,CN(C(=O)c1c(O)c2ccccc2n(C)c1=O)c1ccccc1,inactive
12,O=C1NC2CCCCN2C12CCN(CCCN1c3ccccc3CCc3ccc(Cl)cc31)CC2 (stereo not given),15.2 µM (active)
13,CN1CCC(=C2c3ccccc3CCc3sccc32)CC1,21.5 µM (active)
14,CC(=O)c1ccc2c(c1)N(CCCN1CCC(CCO)CC1)c1ccccc1S2,22.4 µM (active)
15,CCCCCOc1ccccc1/C(=C\SC)n1ccnc1,24.1 µM (active)
16,CCCCC(CC)COC(=O)C(C#N)=C(c1ccccc1)c1ccccc1 (stereo not given),27.1 µM (active)
17,COC(=O)C1=C(C)NC(C)=C(C(=O)OC(C)(C)CN(C)CCC(c2ccccc2)c2ccccc2)C1c1cccc([N+](=O)[O-])c1 (stereo not given),6.07 µM (active)
18,Clc1ccccc1C(c1ccccc1)(c1ccccc1)n1ccnc1,24.1 µM (active)
19,C=CC[C@]1(O)CC[C@H]2[C@@H]3CCC4=CC(=O)CCC4=C3C=C[C@@]21C,15.2 µM (active)
20,CCOC(=O)C1=C(C)NC(C)=C(C(=O)OCC)C1c1ccccc1/C=C/C(=O)OC(C)(C)C,0.961 µM (active)
21,CN(C)CCOC(c1ccccc1)c1ccc(Br)cc1 (stereo not given),2.41 µM (active)
22,CCCOc1ccc2nc(NC(=O)OC)[nH]c2c1,0.764 µM (active)
23,Oc1ccc(Cl)cc1Cc1cc(Cl)ccc1O,0.0152 µM (active)
24,Oc1c(Cl)cc(Cl)cc1Sc1cc(Cl)cc(Cl)c1O,2.71 µM (active)
25,CC1=CC(=O)c2ccccc2C1=O,19.2 µM (active)
26,c1ccc2c(c1)Sc1ccccc1N2CC1CN2CCC1CC2 (stereo not given),4.82 µM (active)
27,CCCCCC(=O)O[C@]1(C(C)=O)CC[C@H]2[C@@H]3CCC4=CC(=O)CC[C@]4(C)[C@H]3CC[C@@]21C,24.1 µM (active)
28,COCCOC(=O)C1=C(C)NC(C)=C(C(=O)OC/C=C/c2ccccc2)C1c1cccc([N+](=O)[O-])c1 (stereo not given),24.1 µM (active)
29,CCC(=O)C(CCN(C)C)(c1ccccc1)c1ccccc1,12.1 µM (active)
30,CC#C[C@]1(O)CC[C@H]2[C@@H]3C[C@H](C)C4=CC(=O)CC[C@]4(C)[C@H]3CC[C@@]21C,27.1 µM (active)
